Measured values from PubChem BioAssay (NCATS).
Inconclusive results are not listed. The source made the active and inactive calls. Unless noted, calls come from the whole dose curve; as a rule, active = well fitted curve in the direction sought with a large enough effect; inconclusive = small, poorly fitted or top-dose-only effect, or another doubt; inactive = no such curve, though single readings can be large; an effect the other way counts as inactive or inconclusive.

Assays:
[1] = qHTS assay for small molecule agonists of retinoid X receptor alpha signaling (AID 588544; calls by dose curve;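 for activation: 0% = DMSO basal wells and 100% = reference agonist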); conditions: HEK293T RXRa-UAS-bla, beta-lactamase reporter, 18 h; 530 nm emission
[2] = target: Retinoic acid receptor RXR-alpha (Homo sapiens) (UniProt P19793); test: as above; conditions: HEK293T RXRa-UAS-bla, beta-lactamase reporter, 18 h; series mostly up to 76.7 µM
Chain of Retinoic acid receptor RXR-alpha (Homo sapiens) (P19793 whole entry, looked up): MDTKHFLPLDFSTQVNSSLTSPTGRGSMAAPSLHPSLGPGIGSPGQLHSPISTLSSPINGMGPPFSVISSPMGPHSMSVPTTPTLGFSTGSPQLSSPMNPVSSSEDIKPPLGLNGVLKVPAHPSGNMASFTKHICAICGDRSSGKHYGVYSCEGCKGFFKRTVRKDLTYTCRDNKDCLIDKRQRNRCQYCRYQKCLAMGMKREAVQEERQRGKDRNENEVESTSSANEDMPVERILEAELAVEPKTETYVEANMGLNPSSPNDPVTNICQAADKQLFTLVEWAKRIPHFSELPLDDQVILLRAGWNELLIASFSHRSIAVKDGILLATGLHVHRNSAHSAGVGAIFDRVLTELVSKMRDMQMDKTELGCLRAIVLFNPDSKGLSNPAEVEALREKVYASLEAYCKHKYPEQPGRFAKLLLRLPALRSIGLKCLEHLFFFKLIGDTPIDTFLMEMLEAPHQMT

[3] = target: Thyroid hormone receptor beta (Homo sapiens) (UniProt P10828); test: qHTS assay for small molecule agonists of thyroid hormone receptor beta signaling (AID 588545; calls by dose curve;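 note: 0% = DMSO only and 100% = 10 nM T3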); conditions: TR-UAS-bla GripTite HEK 293, beta-lactamase ratio, agonist mode, 18 h, percent of T3 response, DMSO as zero; series mostly up to 76.7 µM
Chain of Thyroid hormone receptor beta (Homo sapiens) (P10828 whole entry, looked up): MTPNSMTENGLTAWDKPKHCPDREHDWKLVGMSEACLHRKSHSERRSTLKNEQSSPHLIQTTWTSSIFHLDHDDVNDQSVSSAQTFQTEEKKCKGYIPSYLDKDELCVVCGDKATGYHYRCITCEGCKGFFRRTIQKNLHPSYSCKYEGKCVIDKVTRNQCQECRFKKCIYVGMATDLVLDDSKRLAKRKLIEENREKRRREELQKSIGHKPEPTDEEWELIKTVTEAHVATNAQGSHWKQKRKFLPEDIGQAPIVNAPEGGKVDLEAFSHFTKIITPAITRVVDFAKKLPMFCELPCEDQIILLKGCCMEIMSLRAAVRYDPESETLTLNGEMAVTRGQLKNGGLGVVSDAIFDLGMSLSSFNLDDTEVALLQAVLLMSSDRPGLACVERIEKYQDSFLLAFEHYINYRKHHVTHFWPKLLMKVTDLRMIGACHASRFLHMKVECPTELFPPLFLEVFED
In short: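 TR-UAS-bla-GripTite HEK 293 cells in medium with 2% charcoal/dextran FBS, 0.1 mM NEAA and 1 mM sodium pyruvate were treated with titrated compounds for 18 hrs at 37 C. Beta-lactamase reporter was read with CCF4 dye (ex 405, em 460/530 nm); EC50 from Hill fits.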

[4] = qHTS assay for small molecule antagonists of retinoid X receptor alpha signaling (AID 588546; active = well fitted inhibition curve with a large enough effect in the signal ratio, with a control signal flat, not every such curve was filed as active; the % refers to the signal ratio;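 note: cells stimulated with 9-cis-retinoic acid as agonist; % is set by controls: 0 for no effect and ±100 for the full control effect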); conditions: HEK293T RXRa-UAS-bla, beta-lactamase ratio, antagonist mode; measured here: W530 green channel, cytotoxicity proxy
In short: (§1)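 Beta-lactamase reporter inhibition, read as CCF4 fluorescence ratio (ex 405, em 460/530 nm) after 2 h at RT. HEK293T UAS-bla cells, 2500/well, were stimulated with 9-cis-RA at 500 or 100 nM final alongside test compound for 18 h at 37 C.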

[5] = target: Retinoic acid receptor RXR-alpha (Homo sapiens) (UniProt P19793); test: as above; conditions: HEK293T RXRa-UAS-bla, beta-lactamase ratio, antagonist mode
In short: as §1

[6] = target: Voltage-gated inwardly rectifying potassium channel KCNH2 (Homo sapiens) (UniProt Q12809); test: qHTS Assay for Small Molecule Inhibitors of the Human hERG Channel Activity (AID 588834); conditions: U2OS BacMam hERG, FluxOR thallium flux fluorescence; series mostly up to 92.2 µM;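 note: top concentration of the series differs between compounds; % is set by controls: 0 for no effect and ±100 for the full control effect; lower thallium flux fluorescence means stronger hERG block; nearly all actives have a fitted effect of over 50% in size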
Chain of Voltage-gated inwardly rectifying potassium channel KCNH2 (Homo sapiens) (Q12809 whole entry, looked up): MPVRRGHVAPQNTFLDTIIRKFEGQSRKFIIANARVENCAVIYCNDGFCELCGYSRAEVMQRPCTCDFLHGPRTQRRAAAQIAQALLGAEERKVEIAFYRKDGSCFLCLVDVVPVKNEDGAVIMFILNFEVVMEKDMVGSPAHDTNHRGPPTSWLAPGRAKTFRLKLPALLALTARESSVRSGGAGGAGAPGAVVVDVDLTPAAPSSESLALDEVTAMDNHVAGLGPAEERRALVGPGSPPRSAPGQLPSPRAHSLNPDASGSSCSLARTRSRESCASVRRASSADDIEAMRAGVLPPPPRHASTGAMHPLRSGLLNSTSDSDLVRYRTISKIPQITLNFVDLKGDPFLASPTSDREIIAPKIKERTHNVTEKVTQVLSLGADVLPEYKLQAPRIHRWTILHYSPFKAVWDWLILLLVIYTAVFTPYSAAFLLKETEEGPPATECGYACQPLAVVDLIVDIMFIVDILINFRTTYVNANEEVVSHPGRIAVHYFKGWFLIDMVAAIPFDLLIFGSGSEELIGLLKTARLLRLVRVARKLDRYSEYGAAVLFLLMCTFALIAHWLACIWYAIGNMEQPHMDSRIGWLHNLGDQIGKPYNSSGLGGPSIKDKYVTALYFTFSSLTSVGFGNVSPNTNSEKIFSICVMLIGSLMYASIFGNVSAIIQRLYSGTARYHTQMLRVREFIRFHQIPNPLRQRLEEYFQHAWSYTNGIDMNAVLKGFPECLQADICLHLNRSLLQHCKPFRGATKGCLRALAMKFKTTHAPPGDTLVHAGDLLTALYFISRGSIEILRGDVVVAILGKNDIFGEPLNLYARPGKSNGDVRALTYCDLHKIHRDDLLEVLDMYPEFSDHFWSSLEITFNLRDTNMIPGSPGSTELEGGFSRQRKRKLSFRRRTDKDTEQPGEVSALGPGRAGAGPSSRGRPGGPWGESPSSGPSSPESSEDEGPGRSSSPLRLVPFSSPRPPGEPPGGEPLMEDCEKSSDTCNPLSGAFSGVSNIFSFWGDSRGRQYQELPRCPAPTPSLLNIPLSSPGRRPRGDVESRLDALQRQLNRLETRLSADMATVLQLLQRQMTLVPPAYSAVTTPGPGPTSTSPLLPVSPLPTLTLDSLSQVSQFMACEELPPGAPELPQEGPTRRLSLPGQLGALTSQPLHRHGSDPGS
In short: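 Step 1: BacMam hERG transduction of U2OS, 4 hrs RT. Step 2: overnight 37 °C, plate 2000 cells/well, 4 hr. Step 3: FluxOR load, compound 10 min, stimulate, read fluorescence.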

[7] = qHTS assay for small molecule agonists of the antioxidant response element (ARE) signaling pathway (AID 651741; active = well fitted activation curve with a large enough effect in the signal ratio; the % refers to the signal ratio; note: % of control where 0% means no effect); conditions: HepG2 ARE-bla reporter, beta-lactamase FRET ratio, 16 h; series mostly up to 96 µM
In short: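 Reporter: beta-lactamase under ARE, stably in HepG2. Exposure: 16 h, 37 C, compounds delivered in DMSO by pin tool after 5 h cell preincubation. Readout: FRET substrate fluorescence after 2 h at RT.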

[8] = qHTS assay for small molecule activators of the p53 signaling pathway (AID 651743; active = well fitted activation curve with a large enough effect in the signal ratio, not every such curve was filed as active; the % refers to the signal ratio; note: % of control where 0% means no effect); conditions: HCT-116 p53RE-bla, beta-lactamase FRET ratio, 16 h; stronger effect = higher value
In short: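 Agonist-mode quantitative HTS in HCT-116 cells carrying a p53-response-element beta-lactamase reporter; 16 h compound treatment at 37 C, then FRET substrate loading for 2 h at room temperature and fluorescence read.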

[9] = qHTS assay for small molecule activators of the nuclear factor-kappa B (NF-kB) signaling pathway (AID 651749; active = well fitted activation curve with a large enough effect in the signal ratio; the % refers to the signal ratio; note: % of control where 0% means no effect); conditions: NF-kB-bla ME-180 cells, beta-lactamase FRET ratio, 16 h; stronger effect = higher value
In short: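 Human ME-180 cervical cells with an NF-kB-bla construct; compounds added via 23 nL pin transfer, DMSO as vehicle; incubation 16 hr. Reporter activity measured by FRET disruption.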

[10] = target: Tumor necrosis factor (Homo sapiens) (UniProt P01375); test: qHTS assay to identify small molecules that stimulate Tumor Necrosis Factor-alpha (TNF-alpha) secretion (AID 651757; active = well fitted curve in the direction sought with a large enough effect in the signal ratio; the % refers to the signal ratio; note: 0% is about no effect); conditions: Human cells, HTRF 665/615 ratio; series mostly up to 92.2 µM
Chain of Tumor necrosis factor (Homo sapiens) (P01375 whole entry, looked up): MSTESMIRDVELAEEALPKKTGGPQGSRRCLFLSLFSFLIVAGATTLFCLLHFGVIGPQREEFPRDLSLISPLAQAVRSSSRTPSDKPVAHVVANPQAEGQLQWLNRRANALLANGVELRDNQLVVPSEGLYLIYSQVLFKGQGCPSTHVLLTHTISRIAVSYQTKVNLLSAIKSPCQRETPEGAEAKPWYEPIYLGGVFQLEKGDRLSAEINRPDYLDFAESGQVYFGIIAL
In short: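 Human monocytic THP-1 cells are plated, treated with compound and held at 37 C for 17 hrs. Labeled anti-TNF-alpha antibody mixture is then added; after 3 hr at room temperature, TR-FRET signal reports secreted TNF-alpha.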

[11] = qHTS assay to identify small molecules that stimulate interleukin-8 (IL-8) secretion (AID 651758; active = well fitted activation curve with a large enough effect in the signal ratio; the % refers to the signal ratio; note: 0% is about no effect); conditions: HTRF ratio (665/615); series mostly up to 92.2 µM
In short: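 Quantitative HTS in THP-1 monocytic cells at 2000 cells per well, with 16 hrs compound incubation at 37 C. IL-8 in the medium was then quantified by HTRF immunoassay, read after 1-3 hrs at room temperature.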

[12] = qHTS assay for environmental chemicals that activate the Aryl hydrocarbon Receptor (AhR) signaling pathway (AID 651777); conditions: 1A2-DRE human hepatoma cells, luciferase, 24 h; activation: stronger effect = higher value; note: % of control where 0% means no effect; nearly all actives have a fitted effect of over 15% in size
In short: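 Concentration–response screening used 1,200 1A2-DRE cells per well, 24 hr compound exposure (37 C, 5% CO2), and One-Glo luminescence as the AhR-driven CYP1A2 reporter signal.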

[13] = target: Peroxisome proliferator-activated receptor alpha (Homo sapiens) (UniProt Q07869); test: qHTS assay for small molecule agonists of the peroxisome proliferator-activated receptor alpha (PPARalpha) signaling pathway (AID 651778); conditions: PathHunter PPARalpha complementation, chemiluminescence, 6 h; stronger effect = higher value; note: % of control where 0% means no effect
Chain of Peroxisome proliferator-activated receptor alpha (Homo sapiens) (Q07869 whole entry, looked up): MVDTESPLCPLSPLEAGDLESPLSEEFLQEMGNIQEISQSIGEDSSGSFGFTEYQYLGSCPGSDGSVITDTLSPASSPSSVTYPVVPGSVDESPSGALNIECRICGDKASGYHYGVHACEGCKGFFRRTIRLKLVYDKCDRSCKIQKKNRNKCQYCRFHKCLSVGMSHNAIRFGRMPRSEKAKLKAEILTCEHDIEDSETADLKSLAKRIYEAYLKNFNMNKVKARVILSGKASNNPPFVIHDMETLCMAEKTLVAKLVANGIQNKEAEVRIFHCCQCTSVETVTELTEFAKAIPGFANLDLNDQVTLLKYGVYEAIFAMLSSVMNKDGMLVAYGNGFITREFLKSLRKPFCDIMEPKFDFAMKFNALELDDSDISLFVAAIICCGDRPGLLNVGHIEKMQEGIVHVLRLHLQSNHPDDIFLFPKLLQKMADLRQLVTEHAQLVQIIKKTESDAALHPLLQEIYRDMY
In short: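 Cells plated at 2,000/well and held overnight at 37 C, 5% CO2, then compound added by pin tool for 6 hr; after PathHunter detection reagent and 60 min at room temperature, chemiluminescence from enzyme complementation was read.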

[14] = target: Nuclear receptor ROR-gamma (Homo sapiens) (UniProt P51449); test: qHTS assay for small molecule antagonists of the retinoid-related orphan receptor gamma (ROR-gamma) signaling pathway (AID 651802); conditions: ROR-gamma antagonist cell reporter assay; series mostly up to 92.2 µM;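 note: CHO cells with doxycycline-induced ROR-gamma expression; % is set by controls: 0 for no effect and ±100 for the full control effect; nearly all actives have a fitted effect of over 60% in size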
Chain of Nuclear receptor ROR-gamma (Homo sapiens) (P51449 whole entry, looked up): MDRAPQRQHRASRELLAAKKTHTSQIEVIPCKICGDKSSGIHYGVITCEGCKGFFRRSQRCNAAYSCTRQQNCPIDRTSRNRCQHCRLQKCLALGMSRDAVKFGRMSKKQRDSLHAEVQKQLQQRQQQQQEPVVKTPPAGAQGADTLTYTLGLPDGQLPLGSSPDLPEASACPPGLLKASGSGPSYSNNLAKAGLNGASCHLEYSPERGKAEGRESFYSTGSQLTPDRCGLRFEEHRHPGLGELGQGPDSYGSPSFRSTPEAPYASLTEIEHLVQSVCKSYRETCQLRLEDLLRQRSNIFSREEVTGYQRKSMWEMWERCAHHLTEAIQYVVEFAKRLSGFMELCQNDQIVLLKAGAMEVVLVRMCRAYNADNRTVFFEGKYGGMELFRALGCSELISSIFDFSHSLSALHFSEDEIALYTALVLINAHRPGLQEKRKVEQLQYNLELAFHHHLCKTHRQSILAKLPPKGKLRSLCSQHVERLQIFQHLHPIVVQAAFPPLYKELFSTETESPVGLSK
In short: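 Steps: cells dispensed; compound or DMSO transferred by pin tool; doxycycline added to induce the ROR response element-driven luciferase; plates held 16hr at 37C; ONE-Glo added and luminescence measured.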

[15] = qHTS assay for small molecule agonists of the antioxidant response element (ARE) signaling pathway measured by Nrf2-dependant transcriptional activity (AID 720636; active = well fitted curve in the direction sought with a large enough effect in the repeat runs; an effect the other way counts as inactive or inconclusive;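 note: HepG2 cells with an ARE-driven luciferase reporter; % of control where 0% means no effect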); conditions: ARE-luc HepG2, Nrf2 luciferase reporter, 16 h; series mostly up to 92.4 µM
In short: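 Attachment 6 hr at 37 C, then compound versus DMSO vehicle for 16 hr in ARE-luc HepG2 cells (1% dialyzed FBS); luminescence recorded 30 min after ONE-Glo addition at room temperature.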

[16] = qHTS assay for small molecule antagonists of the retinoid-related orphan receptor gamma (ROR-gamma) signaling pathway - cell viability counter screen (AID 720652; active = well fitted curve in the direction sought with a large enough effect in the repeat runs; an effect the other way counts as inactive or inconclusive;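 note: CHO reporter cells with doxycycline-induced ROR-gamma expression; compound exposure lasted 16 hr before ATP read; % is set by controls: 0 for no effect and ±100 for the full control effect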); conditions: RORgamma reporter cell line viability counter screen; series mostly up to 92.2 µM
In short: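 Steps: seed CHO cells bearing TET-inducible ROR and ROR response element-luciferase; rest 5 hr at 37 C; add compound, then doxycycline; incubate 16 hr; add CellTiter-Glo and read luminescence as ATP-based viability.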

[17] = target: Thyroid hormone receptor beta (Homo sapiens) (UniProt P10828); test: qHTS assay for small molecule antagonists of thyroid hormone receptor beta signaling (AID 588547; active = well fitted inhibition curve with a large enough effect in the signal ratio, with a control signal flat, not every such curve was filed as active; the % refers to the signal ratio;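 note: cells stimulated with 0.4 nM T3 agonist during compound exposure; % is set by controls: 0 for no effect and ±100 for the full control effect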); conditions: TR-UAS-bla HEK293, beta-lactamase ratio, antagonist mode, 18 h
In short: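 TR-UAS-bla GripTite HEK293 cells in 2% charcoal/dextran FBS medium were preincubated 4 h at 37 C, given compound (0.59 nM to 92 uM) plus 0.4 nM T3 (final) for 18 h, then CCF4 for 2 h at RT; Hill fit gave IC50.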

[18] = qHTS assay for small molecule disruptors of the mitochondrial membrane potential - 1 hr assay (AID 651754; calls by dose curve; note: % is set by controls: 0 for no effect and ±100 for the full control effect; nearly all actives have a fitted effect of over 35% in size); conditions: series mostly up to 92.2 µM
In short: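 Loss of mitochondrial potential shifts the cationic dye from red mitochondrial aggregates to green cytoplasmic monomers. Cells (HepG2) are treated with compound for 1 hr before a 30 min dye incubation at 37C.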

[19] = qHTS assay for small molecule disruptors of the mitochondrial membrane potential - 5 hr assay (AID 651755; calls by dose curve; note: % is set by controls: 0 for no effect and ±100 for the full control effect; nearly all actives have a fitted effect of over 40% in size); conditions: JC-1-type ratio dye; series mostly up to 92.2 µM
In short: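 Seed HepG2 overnight, add compound, incubate 5 hr at 37C and 5% CO2, stain 30 min with Mito-MPS, then measure monomer (490/535 nm) and aggregate (540/590 nm) fluorescence.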

[20] = qHTS assay for small molecule agonists of the antioxidant response element (ARE) signaling pathway measured by Nrf2-dependant transcriptional activity - cell viability counter screen (AID 720653; active = well fitted curve in the direction sought with a large enough effect in the repeat runs; an effect the other way counts as inactive or inconclusive; note: % is set by controls: 0 for no effect and ±100 for the full control effect); conditions: ARE-bla HepG2 viability, CellTiter-Glo ATP luminescence, 16 h; stronger effect = lower value
In short: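 ARE-bla HepG2 cells (2,000/well) rested 5 hrs at 37C/5% CO2, then exposed to compounds in DMSO for 16 hrs. Viability was read in the same wells as intracellular ATP by luminescence, 30 min at room temperature after reagent addition.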

CC=O
inactive: outcome [2] | outcome [3] | max response [5] -0.48% | Potency [6] | Potency [7] | activation [8] 0.53% | activation [9] 9.05% | Potency [10] | Potency [11] | activation [12] 1.11% | max response [13] -2.4% | Potency [14] | outcome [15] | Potency [16]
-2.19%: max response [4]
-8.77%: max response [1]

CCCCC(CC)CNCC(CC)CCCC (stereo not drawn)
inactive: outcome [2] | outcome [3] | max response [5] 10% | activity change % (negative = inhibition) [17] 4.7% | Potency [7] | activation [9] -0.684% | Potency [18] | Potency [19] | Potency [10] | max response [13] -0.499% | Potency [14] | outcome [15] | Potency [16] | max response [20] 3.58%
0.349%: max response [4]
2.31%: max response [1]

Nc1ccc([N+](=O)[O-])c(N)c1
inactive: outcome [2] | outcome [3] | max response [5] -8.62% | activity change % (negative = inhibition) [17] -0.546% | activation [8] -5.74% | activation [9] 0.47% | Potency [10] | Potency [11] | activation [12] 1.41% | max response [13] -0.849% | Potency [14] | outcome [15] | Potency [16] | max response [20] -4.59%
-12.6%: max response [1]
-1.48%: max response [4]
